In PubChem BioAssay (Tox21):
Results filed as inconclusive are left out. Values without a mark were called inactive. Calls follow the shape of the dose curve; as a rule, active = well fitted cell-killing curve with a large enough effect in the repeat runs; inconclusive = weak or mixed curves; inactive = flat fitted curve, though single readings scatter.

Assay: qHTS RealTime-Glo MT Cell Viability Assay in HepG2 cells - 16 hour (AID 1224885); also: nearly all actives have a fitted effect of over 50% in size
Conditions: RealTime-Glo luminescence; series mostly up to 76.8 µM; activity change, negative = cytotoxic: at the top concentration
Excerpt: U.S. Tox21 Program National Center for Advancing Translational Sciences [NCATS] NIH Chemical Genomics Center [NCGC] U.S. Environmental Protection Agency [EPA] National Institutes of Environmental Health Sciences [NIEHS] National Toxicology Program [NTP] U.S. Food and Drug Administration [FDA] Tox21 Assay Overview: Measure of cell viability is critical in the cell-base assay. Analysis of cell viability is necessary for the characterization of cell responses to cytotoxic drugs and environmental stress. A RealTime-Glo MT Cell Viability Assay to monitor cell viability in real time of continues cell culture during 40 hours of compound treatment was used to screen Tox21 10K library compounds in HepG2 cells. The RealTime-Glo MT Cell Viability Assay is a nonlytic, homogeneous, bioluminescent method to measure cell viability in real time using a simple, plate-based method. The assay involves adding NanoLuc luciferase and a cell-permeant prosubstrate to cells in culture. Viable cells reduce the proprietary prosubstrate to generate a substrate for NanoLuc luciferase. This substrate diffuses from cells into the surrounding culture medium, where it is rapidly used by the NanoLuc Enzyme to produce a luminescent signal. The signal correlates with the number of viable cells, making the assay well suited for cytotoxicity studies.
Tox21 Assay Protocol Summary: The mixture of HepG2 cell suspension and reagents were dispensed at 600cells/6 ul/well in 1536-well tissue culture treated black solid bottom plates using a Multidrop dispenser. After the assay plates were incubated at a 37 C/5% CO2 incubator for 5 hours, 23 nL of compounds dissolved in DMSO, positive and negative controls was transferred to the assay plate by a pintool work station. The plates were incubated at 37 C for 40 hours. The luminescence intensity were measured at 0h, 8h, 16h, 24h, 32h and 40h time points using ViewLux plate reader during compound treatment.
% is scaled to controls: 0 for no effect and ±100 for the full control effect.

Row | SMILES | activity change, negative = cytotoxic
1 | CCCCCCCCCCCCCCCCN(C)C | 0.191% [at 6.97 µM]
2 | O=C[C@@H](O)[C@H](O)[C@H](O)CO | 1.84%
3 | CC(C)(C)C(=O)CCc1ccc(Cl)cc1 | -4.41%
4 | COC(=O)c1cc(Cl)c(NC(C)=O)cc1OC | 4.35% [at 35.3 µM]
5 | CC1(C)C(=O)C(C)(C)C1=O | 0.744%
6 | NNC(=O)CCCCC(=O)NN | 1.52%
7 | O=Cc1ccccc1S(=O)(=O)O | 3.38%
8 | C/C(=N\O)c1ccc(OCC(=O)N2CCCCC2)cc1 | 5.71% [at 35.3 µM]
9 | O=C1CC2(CCCC2)CC(=O)N1CCNCC1COc2ccccc2O1 (stereo not given) | -0.0513% [at 35.3 µM]
10 | O=c1c(O)c(O)c1=O | -0.938%
11 | c1coc(Cn2cccc2)c1 | -0.54%
12 | Clc1ccc2c(c1)Nc1ccccc1S2 | -2.61% [at 35.3 µM]
13 | CCC(C)(C)C | 1.62%
14 | CCCCCCCCCCCBr | -4.23% [at 35.3 µM]
15 | Cc1cc2c(cc1CC(=O)c1sccc1S(=O)(=O)Nc1onc(C)c1Cl)OCO2 | 1.44% [at 35.3 µM]
16 | CCCc1ncc(C(=O)O)s1 | 1.42% [at 35.3 µM]
17 | CCO[Si](CC(C)C)(OCC)OCC | -0.368%
18 | C=CC(=O)OCCOCCOCC | -8.53%
19 | O=C(O)Cc1c(Cl)ccc(Cl)c1Cl | -0.379%
20 | C=CCCCCCCCCOC(C)=O | 4.62%

Row | SMILES | activity change, negative = cytotoxic
21 | C=COCCCCO | 1.43%
22 | O=C(O)P(=O)(O)O | 0.845% [at 35.3 µM]
23 | CCCC[O][Al]([O]CCCC)[O]CCCC | 1.63%
24 | CC(=O)OCC(=O)[C@@]1(O)CC[C@H]2[C@@H]3CCC4=CC(=O)C=C[C@]4(C)[C@H]3[C@@H](O)C[C@@]21C | -0.912% [at 35.3 µM]
25 | COc1ccc2cc(CCC(C)=O)ccc2c1 | 0.505% [at 35.3 µM]
26 | CC(O)C(CO)C(C)O (stereo not given) | 0.957%
27 | CC(C)(C)C(=O)NCCCC(=O)O | 4.08% [at 35.3 µM]
28 | N#Cc1ccccc1C#N | 1.39%
29 | CN(C)CCc1c[nH]c2ccc(C[C@H]3COC(=O)N3)cc12 | 0.949% [at 35.3 µM]
30 | COc1cc(OC)cc(OC)c1 | 4.15% [at 35.3 µM]
31 | Cc1nnc(C(=O)NC(C)(C)c2nc(C(=O)NCc3ccc(F)cc3)c(O)c(=O)n2C)o1 | 0.559% [at 35.3 µM]
32 | CCN1CCN(C(=O)N[C@@H](C(=O)N[C@@H]2C(=O)N3C(C(=O)O)=C(CSc4nnnn4C)CS[C@H]23)c2ccc(O)cc2)C(=O)C1=O | 1.66% [at 35.3 µM]
33 | CC(=O)OC/C=C(/C)CCC=C(C)C | 1.07%
34 | CCc1ncc(C)[nH]1 | 2.07%
35 | CCCCCCCCOCCC#N | -3.05%
36 | CCOC(=O)CC | 4.8%
37 | CC(=O)O[C@@H]1CC2C3CCc4cc(OC(=O)c5ccccc5)ccc4C3CCC2(C)[C@H]1OC(C)=O (stereo not given in full) | -2.57% [at 35.3 µM]
38 | CC(C)(C)c1ccc(C(=O)CCCCl)cc1 | -0.371% [at 35.3 µM]
39 | CCCCS | 0.249%
40 | O=C(CCBr)N1CCN(C(=O)CCBr)CC1 | 6.39% [at 35.3 µM]
